Experimental findings from ChEMBL document CHEMBL3988442, “University of Dundee, Small-Polar-MMV Screening Library” (2021) are described below.

Each structure is given as a SMILES string. Screen size: about 53,000 compounds; about 900 (1.7%) showed an effect of 50% or more. The sample as a whole holds a higher share of strong results than the screen did.

This assay relates to Mycobacterium tuberculosis. In words: Cornell - Phenotypic assay to identify agents that inhibit growth of Mycobacterium tuberculosis. It counts as functional. Also on record: scale not given: direction of the effect not stated beside the values. Conditions: 10 mM as filed; unlikely as a test dose.
`COc1cccc(CN2CCC(CO)(Cc3ccc(Cl)cc3)CC2)c1O`: the “Percent Effect” value stood at 91.19%.
For `CC(=O)N1CCN(c2cc(CCNC(=O)C(C)C)nc(C3CC3)n2)CC1`, the “Percent Effect” value was -12.23%.
For the compound `O=C(NCC1CC1)Nc1cnc2cc(Cl)ccc2c1O`, the “Percent Effect” value was -6.744%.
As for `CC(C)c1noc(CCC(=O)Nc2cc(F)ccc2F)n1`, the “Percent Effect” value stood at -35.92%.
The value for `COCC1c2nnn(CC3CC3)c2CCN1Cc1ccncc1.O=C(O)C(F)(F)F.O=C(O)C(F)(F)F` (stereo not given) was 18.59%; that for `O=S1(=O)CCC(S(=O)(=O)c2cccc(S(=O)(=O)N3CCCC3)c2)C1` (stereo not given) was 4.254%.
The value for `COc1ccccc1C(=O)N1CCC(Nc2ccc(C)nn2)CC1` was 2.292%; that for `Cc1n[nH]c(C)c1S(=O)(=O)N1CCC(Oc2cnccn2)CC1` was 6.999%; that for `CN(Cc1cccnc1)[C@@H]1CN(Cc2ccccn2)[C@@H]2CCCO[C@H]12` was 51.65%.
The value for `COCCN1CCC2(CCN(Cc3ccc(OC)cc3)CC2)C1=O.O=C(O)C(F)(F)F` was -13.5%.
As for `Cc1nn(C)c(N2CCOCC2)c1CNC1CCCCNC1=O` (stereo not given), the “Percent Effect” value is -11.46%.
Take `Cn1cc(CNC(=O)Nc2ccc(S(=O)(=O)C(F)F)cc2)cn1`: the “Percent Effect” value came out at 33.37%.
The value for `Cc1cc(C)n(C2CCCN(C(=O)c3ccc(N(C)C)nc3)C2)n1` (stereo not given) was -19.67%.
To `CCc1nc(CN(C)Cc2nnc(-c3cccs3)o2)cs1` belongs 57.32%; to `Cc1cccc(NC2CCN(C(=O)Nc3cc(F)ccc3F)CC2)n1`, 0.502%; to `Cc1cnc(NC(=O)N2CCCC2)s1`, 13.69%.
The value for `COc1cccc(N2CCN(C(=O)COc3c(C)occc3=O)CC2)c1` was 16.48%.
With `CCN(C(=O)CCc1ccc2[nH]ccc2c1)C1CC(=O)NC1=O` (stereo not given), the “Percent Effect” value is on record as 14.54%.
Turning to `COc1ccc(NC(=O)CCc2c(C)nc3cc(O)nn3c2C)cn1`, the “Percent Effect” value amounted to 65.23%.
The value for `CC(C)c1nc(O)c2nnn(C[C@@H]3CCCN(Cc4ccsc4)C3)c2n1` was 7.526%.
The value for `CN(C)S(=O)(=O)N1CCOC(c2cccc(-c3cncnc3)n2)C1` (stereo not given) was 50.13%; that for `COC(=O)c1occc1Cn1cc(Br)cn1` was -5.91%; that for `O=c1c2ccccc2nc2n1C(CSc1ccc(Br)cc1)CN2` (stereo not given) was 19.98%.
On to `N#Cc1ncn(CCC(=O)Nc2ccc(F)c(F)c2)n1`, for which the “Percent Effect” value came out at 34.8%.
To `Cc1ccc(-c2nc(CN3C[C@@H](C)NC[C@@H]3C)c(C)o2)s1` belongs 12.13%; to `CCn1c(N)nc2cc(C(=O)N(C)Cc3cc(C(C)(C)C)n[nH]3)cnc21`, 12.68%; to `Cc1cc(C)n(CC2CN(Cc3cccc(C#N)c3)CCO2)n1` (stereo not given), 14.78%.
To `Cc1ocnc1CNC(=O)Nc1ccc(N2CCOC(C)C2)cc1` (stereo not given) belongs 104%; to `NC(=O)c1ccc(NC(=O)N2CCN(c3cccs3)CC2)c(F)c1`, 54.78%.
The value for `CC(C)OCCCNC(=O)CN1CCN(c2nccs2)CC1` was 4.56%.
Consider `Cc1ccc(N2C[C@H]3CCN(Cc4ccncc4)C[C@H]3C2)nn1.O=C(O)C(F)(F)F`, for which the “Percent Effect” value is listed as -19.26%.
The value for `Cc1ccc(-n2nnc(C(=O)NCC3CCCCC3)n2)cc1` was 32.3%; that for `Br.O=C(CN(C1=NCCCC1)c1ccccc1)c1ccc2c(c1)OCCO2` was 22.49%; that for `Cc1nn(C)c(N(C)C)c1CNC(C)Cc1c(F)cccc1F` (stereo not given) was 29.42%.
To `Cl.O=C(CN1CCCC1)Nc1c2c(cc3c1CCC3)CCC2` belongs 40.53%; to `CCC(CO)NCc1ccc(-c2ccc(F)c(Cl)c2)o1.Cl` (stereo not given), 48.48%.
The value for `O=S(=O)(c1ccc(F)c(F)c1)n1cc(Cl)cn1` was -7.033%; that for `COc1cc(C2C3=C(COC3=O)Nc3[nH]nc(C)c32)cc(Br)c1O` (stereo not given) was 101.5%; that for `CCSc1nc2ccccc2c(=O)n1OCC(=O)OC` was 74.42%.
Regarding `O=C(c1ccc(-n2cnnc2)cc1)N1CCCC(n2ccnc2)C1` (stereo not given), the “Percent Effect” value amounted to 15.63%.
To `O=C(O)C(F)(F)F.c1ccc(CN2CCC3(CC2)CC(Nc2nccs2)CO3)nc1` (stereo not given) belongs 10.27%; to `Cl.Fc1cccc(CN2CCC(c3cc4ncccc4cn3)CC2)c1F`, 106.5%.
The value for `CN(Cc1cccnc1)c1nc(-c2ccccn2)nc2c1CCNCC2` was 31.77%; that for `O=C(O)C(F)(F)F.c1ccc(CN2CCc3ncnc(-c4ccsc4)c3CC2)nc1` was 15.9%.
To `Cc1cc(CC(C)Nc2nc(-c3cccnc3)nc3c2CNC3)[nH]n1` (stereo not given) belongs -19.02%; to `Cn1cc(N2C(=O)CC[C@@H]3[C@H]2CCN3C(=O)c2cscn2)cn1.O=C(O)C(F)(F)F`, 15.97%; to `CCNC(=O)N1CCN(c2nc3ccccc3n2C)CC1`, 17.71%.
Consider `COc1ccc(CNC(C)c2ccc(Cl)c(Cl)c2)c(OC)c1OC` (stereo not given), for which the “Percent Effect” value was found to be 81.35%.
Take `Oc1cc(C2CCCCN2Cc2cccs2)nc(-c2ccccn2)n1` (stereo not given): the “Percent Effect” value is on record as 21.14%.
The value for `COc1cc(C2Nc3cc(Cl)ccc3C3=NCCN32)cc(OC)c1OC` (stereo not given) was -27.36%; that for `Oc1nc(N2CCCC2)nc2c1CCN(Cc1ccsc1)CC2` was 2.378%.
To `CCC1CN(CCCO)c2ccccc2O1` (stereo not given) belongs 66.97%; to `Cc1cccc(OC2CCN(c3ccc(C#N)cn3)CC2)n1`, 4.434%; to `CS(=O)(=O)c1cn[nH]c1C1CCCCN1C(=O)c1cncs1` (stereo not given), -10.78%.
As for `Cn1cc(-c2cc(C(F)F)n3nc(CCC(=O)O)nc3n2)cn1`, the “Percent Effect” value was determined as -6.676%.
